Test results taken from PubChem BioAssay AID504444 (National Center for Advancing Translational Sciences (NCATS), 2011).
About 7,500 (2.1%) of roughly 360,000 compounds were called active. Another 20% or so got no clear call; they are omitted. Calls follow the shape of the dose curve; as a rule, active = well fitted inhibition curve with a large enough effect; inconclusive = small, poorly fitted or top-dose-only effect, or effect the other way; inactive = flat fitted curve, though single readings scatter. The list comes from a sample in which actives are over-represented; it also holds similar structures and randomly drawn compounds.

assay: Nrf2 qHTS screen for inhibitors; settings: A549 ARE-Fluc reporter, luciferase luminescence, 18-24 h; series mostly up to 46 µM; activity change, negative = inhibition: at the top concentration; also: nearly all actives have a fitted effect of over 60% in size
Excerpt: NIH Molecular Libraries Probe Production Network [MLPCN]
NIH Chemical Genomics Center [NCGC]
Assay Provider: Shyam Biswal, Johns Hopkins University
Nrf2 is a transcription factor that maintains cellular redox homoestasis and protects cells from xenobiotics. Nrf2 binds to the antioxidant response element (ARE) to induce gene expression of a broad spectrum of genes that encode for antioxidants. […] Finding a small molecule that act as an inhibitor of Nrf2 function would represent a novel therapeutic target that could lead to improvement in survival of patients undergoing chemo- and/or radio- therapy.
This is the Nrf2 activity measured in the luminescent read.
1. Shibata, T., et al., Genetic Alteration of Keap1 Confers Constitutive Nrf2 Activation and Resistance to Chemotherapy in Gallbladder Cancer. Gastroenterology, 2008.
2. Sjoblom, T., et al., The consensus coding sequences of human breast and colorectal cancers. Science, 2006. 314(5797): p. 268-74.
NCGC Assay Protocol Summary:
A concentration-response assay was performed with A549 ARE_Fluc cells which are suspended in 5% FBS OPTI-MEM. Five uL were dispensed into 1536-well white TC-treated plate using the Kalypsys dispenser to achieve a density of 5000 cells/well in all columns except column 1. The plate is incubated at 37deg C at 5% CO2 for 2 hours before 23 nL of compounds are added with the Kalypsys pin tool equipped with a 1,536-pin array containing 10-nL slotted pins (FP1S10, 0.457-mm diameter, 50.8 mm long; V&P Scientific). The control compounds Budesonide and Staurosporine are both added at a concentration of 2mM and Budesonide is also added as a 1:10 titration, starting at 200uM, to achieve dose-response. After an 18-24 hour incubation at 37deg C at 5% CO2, 5ul of medium is added to column 1. Afterwards 1ul of 5x of CellTiter-Fluor (Promega) is added to every well. The plate is then incubated at 37deg C at 5% CO2 for 30 minutes before they are read on the ViewLux (Perkin Elmer) for a fluorescent read Ex=405(10)/Em=525(10) for a 3 second exposure, 2x binning, and high gain. Then 3 uL of 3x BugLite is dispensed into all wells and the plate is incubated at ambient room temperature for 15 minutes. Afterwards another ViewLux read is performed using the clear filter to get a luminescent read with the settings of 40 second exposure, 2x binning, and high gain. Cytotoxicity is assessed through the first fluorescent read and then biochemical activity against Nrf2 is measured in the luminescent read.
% is scaled to controls: 0 for no effect and ±100 for the full control effect; potency is read from the fitted curve at half-maximal effect.

Potency, active:
O=c1c([N+](=O)[O-])cccn1Cc1ccc(F)cc1Cl 25.9 µM
Cc1ccc(NS(=O)(=O)c2cccs2)cc1S(=O)(=O)N1CCCCCC1 7.31 µM
O=C(CN1CCN(C(=S)NC2CCCC2)CC1)Nc1ccc(Oc2ccccc2)cc1 16.4 µM
CCCc1ccc(-c2c(C)sc(NC(=O)c3ccnn3C)c2C#N)cc1 13 µM
C=CCC1(CC=C)CCCN1C(=O)c1cc(COc2ccc(-n3cncn3)cc2)on1 8.2 µM
Cc1oc2c(F)c(F)c(F)c(F)c2c1S(=O)(=O)Nc1cccc(C(F)(F)F)c1 8.2 µM
CC(C)OCCCNc1ncnc2c1[nH]c1ccc(F)cc12 4.11 µM
CNC(=O)c1sc(Nc2ccc(OCc3ccccc3)cc2)nc1C 20.6 µM
Cc1ccc(C)c(S(=O)(=O)N2CCN(c3ncnc4sccc34)CC2)c1 18.4 µM
CCOC(=O)/C(=N\Nc1ccccc1[N+](=O)[O-])c1csc(Nc2ccccc2)n1 20.6 µM
CC1=C(c2ccc(C)c(C)c2)S(=O)(=O)NC1=NCc1ccccc1Cl 23.1 µM
CCOC(=O)c1cnc(SCC(=O)Nc2cccc(OC)c2)nc1N 25.9 µM
Cc1ccc2[nH]c(C)c(CCNC(=O)NC3CCCCC3)c2c1 20.6 µM
O=C(Nc1ccncc1)c1c(F)cccc1F 9.2 µM
CCC(C)(C)c1ccc(Oc2ccc(NC(=O)COC(=O)C3=COCCO3)cc2)cc1 8.2 µM
O=C(/C=C/c1ccccc1)c1ccccc1O 3.66 µM
CC(=O)N1CCCc2cc(S(=O)(=O)N3CCCC(C(=O)N4CCN(c5cccc(Cl)c5)CC4)C3)ccc21 (stereo unspecified) 7.31 µM
CCC(CC)COC(=O)C1=C(C)NC(=O)NC1c1ccc([N+](=O)[O-])cc1 (stereo unspecified) 25.9 µM
Cc1nc2c(-c3ccccc3)c(C)[nH]n2c(=O)c1Cl 20.6 µM

Activity change, negative = inhibition, inactive:
CCOC(=O)C1=C(c2ccccc2)Nc2ncnn2C1c1ccc(Cl)cc1 (stereo unspecified) -3.16%
CCn1c2ccccc2c2nnc(SCC(=O)O)nc21 7.55%
CN(C(=O)CSc1nncc2ccccc12)C1CCCCC1 12.5%
CN(C)C(=O)CCc1ccc2c3c([nH]c2c1)[C@]1(CCC2CCCC2)[C@@H](C(=O)N2CCOCC2)C[C@H](CC(=O)NCc2ccco2)C(=O)N1CC3 0.0719%
O=S(=O)(c1ccccc1)N1CCc2ccccc21 -4.14%
CN1C(c2ccc(F)cc2)=CS/C1=C(/C#N)c1nnc2n1-c1ccccc1SC2 -26.9%
COc1cccc(CNC(=O)C2CCC(CNS(=O)(=O)c3cccs3)CC2)c1 (stereo unspecified) 6.28%
Cc1cccc(CSc2nc3ccncc3n2CC(=O)N(C)C2CCCCC2)c1 2.61%
CCN(CCCNC(=O)CSc1cc(=O)n(C)c2cc(Cl)ccc12)c1cccc(C)c1 0.522%
CC1=C(C(N)=O)C(c2ccc(Br)cc2)n2ncnc2N1 (stereo unspecified) -20%
COc1ccccc1-c1noc(-c2ccc(NCc3ccccc3)c([N+](=O)[O-])c2)n1 27.1%
COc1ccc(/C=C/C(=O)OCC(=O)N2CCN(S(=O)(=O)c3ccc(C)cc3C)CC2)cc1OC 0.413%
CC(=O)OC1=C(C(C)=O)N(Cc2ccccc2)S(=O)(=O)c2ccccc21 -4.38%
COc1ccccc1NC(=O)c1oc2ccccc2c1NC(=O)C(C)C -28.5%
CCOC(=O)c1cccc(NC(=O)C(Cc2ccccc2)NS(=O)(=O)c2cccc3nsnc23)c1 (stereo unspecified) 24.3%
CNC(=S)N1CCN(c2ccccn2)CC1 -6.46%
Cc1ccccc1-n1c(=O)c2ccccc2n(Cc2ccc(F)cc2)c1=O 5.14%
CN(C(=O)c1cccc(NC(=O)Cc2cccc(NC(=O)C3CCCN(C(=O)C4CC4)C3)c2)c1)C1CCC1 (stereo unspecified) -3.67%
O=C(CNC(=O)c1ccc(Cl)cc1Cl)OC(C(=O)Nc1cc(C(F)(F)F)ccc1Cl)c1ccccc1 (stereo unspecified) 7.1%
Cc1ccc(S(=O)(=O)c2cc3c(=O)n4cccc(C)c4nc3n(CCc3ccccc3)c2=N)cc1C 3.09%
Cc1cc2c(s1)c1cnn(Cc3cc(F)c(Cl)cc3Cl)c(=O)c1n2C 5.03%
O=[N+]([O-])c1ccc(N=NNc2ccc([N+](=O)[O-])cc2)cc1 4.41%
O=C(N[C@H]1C/C=C\C(c2ccc(F)cc2)N(Cc2ccccc2)C(=O)C1)OCC1c2ccccc2-c2ccccc21 (stereo partly specified) 4.03%
COc1ccc(C2=Nn3c(nnc3-c3ccccc3O)SC2)cc1 -19.8%
O=C(Cc1ccc(Br)cc1)N1CCN(c2ccccn2)CC1 -16.2%
CCOc1ccc(NC(=O)CN(C)C(=O)c2cccc(S(=O)(=O)N3CCCC3)c2)cc1OCC 6.49%
O=C(NCCC1=CCCCC1)c1ccc2c(c1)N(Cc1ccccc1F)C(=O)c1ccccc1S2(=O)=O 17.8%
O=C1OCC2=C1C(c1ccc(Cl)cc1)c1cc3c(cc1O2)OCO3 (stereo unspecified) -8.02%
COc1ccc(C2Nc3ccccc3C(=O)N2Cc2ccc(CNC(=O)CO)cc2)cc1COc1ccc(NC(C)=O)cc1 (stereo unspecified) -24.4%
CN(C)c1nc(N)nc(CSc2ccccn2)n1 19.3%
CCN(Cc1ccncc1)C(=O)CCc1ccccc1 14.4%
CC(C)=C1SC(N2CCN(c3ccc(C)c(Cl)c3)CC2)=NC1=O -13.3%
Cc1ccc(C(=O)NCCSc2c(C)[nH]c3ccccc23)cc1C -4.57% [at 9.27 µM]
CC/C(=C(/c1ccccc1)c1ccc(OCC[N+](C)(C)C)cc1)c1ccccc1 -7.21%
COc1ccccc1-c1cc2nc(C)c(CCC(=O)NC3CCCCC3)c(C)n2n1 -10.5%
CCCC12CN3CC(CCC)(CN(C1)C3c1c[nH]c3ccc(OC)cc13)C2=O (stereo unspecified) -15.7%
CCCCNC(=O)Cn1c(SCc2cccc(Cl)c2)nc2ccncc21 13.2%
CC(=O)c1cccc(NC(=O)COc2ccc(S(=O)(=O)N3CCOCC3)cc2)c1 -4.98%
CCOC(=O)CN/C=C(\C#N)c1ccc(F)cc1 0.372%
CCCCCc1ccc(-c2cn(Cc3ccc4ccccc4c3)nn2)cc1 8.41%
CC[C@]12c3[nH]c4ccc(Cl)cc4c3CCN1C(=O)[C@@H](CC(=O)NCCN1CCOCC1)C[C@@H]2C(=O)N1CCN(C(=O)C2CC2)CC1 14.3%
Cc1ccc(-c2nc3cccc(C)n3c2Nc2ccc3c(c2)OCCO3)cc1 -3.89%
Cc1ccc(C)c(N2CCN(C(=O)CN3C(=O)COc4ccc(S(=O)(=O)N5CCCCCC5)cc43)CC2)c1 6.28%
CC(=O)NCc1ccc(-c2csc(NC(=O)CCCc3nc4ccccc4c(=O)[nH]3)n2)cc1 4.73%
COc1cc(C(=O)CCc2ccc3c(c2)OCO3)cc(OC)c1OC 0.0369%
Cc1ccc(CCNC(=O)c2nnc(Cc3cccc(F)c3)o2)cc1 -25.7%
Cc1ccc(C)c(-n2c(SCC(=O)O)nc3sc4c(c3c2=O)CCCC4)c1 -21%
COc1c(Cl)cc(C(=O)N(Cc2ccccc2F)C2CCS(=O)(=O)C2)cc1Cl (stereo unspecified) 20.2%
Cc1ccc(C)c(N2CCN(C(=O)CCc3nc(-c4cccc(C(F)(F)F)c4)no3)CC2)c1 -25.2%
COc1ccc2[nH]c(=S)cc(C)c2c1 0%
COc1ccc(S(=O)(=O)N(C)C[C@@H]2Oc3ccc(NC(=O)Nc4c(C)noc4C)cc3C(=O)N([C@H](C)CO)C[C@@H]2C)cc1 -14.7%
Cc1ccc(NS(=O)(=O)c2cc3c(cc2Br)NC(=O)CO3)cc1C -16.4%
CCOC(=O)c1ccc(NC(=O)c2ncn(-c3ccccc3)n2)cc1 3.01%
CN[C@H](C(=O)NC[C@H]1O[C@@H](n2cnc3c(N)ncnc32)[C@H](O)[C@@H]1O)[C@@H](C)OCc1ccccc1 -9.95%
COc1ccc(CC(=O)NC(C)CCc2ccccc2)cc1 (stereo unspecified) -21.7%
COc1ccccc1-c1oc2ccccc2c1C#CCCCCO 2.63%
O=C1c2ccccc2C(=O)N1c1ccc(S(=O)(=O)N2CCOCC2)c2ccccc12 -9.07%
CCOC(=O)C1CCCN(C(=O)c2sc3nc(C)nc(N4CCOCC4)c3c2C)C1 (stereo unspecified) -3.67%
CCCCCCSc1ccc(-c2nc3ccc(Cl)cn3c2NCc2ccccc2)cc1 6.14%
NC(=O)C1CCN(C(=O)c2cc(S(=O)(=O)N3CCN(c4ccccc4)CC3)ccc2Cl)CC1 -14.7%
COc1ccccc1N1CCN(C(=O)CCS(=O)(=O)c2ccc3c(c2)NC(=O)C(C)S3)CC1 (stereo unspecified) -2.57%
CCn1cc(NC(=O)Nc2ccc(OC)c(OC)c2)c(C(N)=O)n1 3.77%
CCCCCn1c(CCNC(=O)c2ccc(F)cc2)nc2ccccc21 6.85% [at 9.27 µM]
Cc1cc(OCC(=O)NCC2(N(C)C)CCCCC2)cc(C)c1Cl 13.5%
COc1ccc(CN2C(CC(=O)Nc3cccnc3)c3ccc(C(F)(F)F)cc3S2(=O)=O)cc1 (stereo unspecified) -7.15%
O=C(O)c1ccc(NC(=O)c2ccc(COc3ccc(Cl)cc3)o2)cc1 29.2%
Cc1ccc(NC(=O)CCCNC(=O)c2ccc(Cl)cc2)cc1S(=O)(=O)N1CCOCC1 -7.44%
CC(Nc1ncnc2ccc(-c3ccc4c(c3)OCO4)cc12)c1ccco1 (stereo unspecified) -6.5%
NC(=O)C1(Nc2ccc([N+](=O)[O-])cc2)CCCC1 -7.2%
O=C(CN1C(=O)NC2(CCCCCC2)C1=O)NCc1ccc(F)cc1 -6.21%
COc1ccc(CCNC(=O)c2ccc(NC(=O)CC3SC(N4CCCCC4)=NC3=O)cc2)cc1OC (stereo unspecified) -4.44%
COc1cccc(CNC(=O)CCC(=O)N2CC3CCCN3c3ccccc32)c1 (stereo unspecified) -3.25%
